Reference: PubChem BioAssay AID1508600 (Functional Genomics Laboratory (NCATS/FGL), 2020)
About 3,700 (7%) of roughly 53,000 sequences were called active.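 Rule for the calls: active = gene knockdowns whose robust z-score for IL-1 alpha signal is at least 2 or at most -2, so actives lie on both sides; inactive = the rest.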 The entries come from a sample that favours actives as a whole.

Experiment: Components of the Cytosolic LPS Sensing Pathway: Gene Identification via Genome-wide siRNA Screen;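 note: robust z of the log signal after scaling to non-targeting control siRNA wells of the plate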
Conditions: RAW264.7 macrophages, IL-1a HTRF, actives lie on both sides, screened at 100 nM (by protocol), cells primed 5 h with Pam3CSK4 first
Summary of the method: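 Using IL-1a HTRF as read-out, the screen measured release from RAW264.7 cells after 48h siRNA knockdown (100 nM), 5 h Pam3CSK4 priming and 24 h cytosolic LipidA. Values were expressed relative to negative-control wells as robust z-scores.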

z-score, inactive:
CGAUCGAAAUCAAGUCGAUTT against Septin9 0.415
GGAUUCUGUGCUUUCCUGGTT against Pomt2 -0.77
GGAAAUGGAGAAAUAUGCATT against Plod3 -0.167
GCUUGUGCCGGAUAAAGGUTT against Gng3 -0.748
CGGAUACCGUAGUUUGGUGTT against Lipe 1.51
CCUUUGGAAUUUCUAAUACTT against Stil -0.286
GGAUUACAGAAGCCCACACTT against Plekhn1 -0.719
GGCCAUAAAACAUAAGCUATT against Tmem17 0.163
GGAAAAUGAGAUCAUGCCCTT against Sdf4 -0.488
CCACUAUUAAACUUCUCAATT against Pex3 0.32
GGGAACAGAAGUUGUGAGATT against Gulp1 1.5
GCUCCUUGCUUGAUUCUACTT against BC107364 0.649
GCGAUACAACUCUUAUGACTT against Dennd5b -0.521
GCUCUACCGUUAAGUUAUUTT against Eif4e2 0.499
GGUGAUCACAAAUAUGAUGTT against Ubxn2b -0.173
GGGAUUUGUUGUCUAAGAUTT against Mapk10 -0.54
GAGAGAGACAAUCCUGAAGTT against Klra22 -0.0539
CGAAGAUAUUACUAUUCUGTT against Lama2 1.65
GCAGAGAUAAAUUGGAAAGTT against Art2b 0.292
GGAAAAGAUAACUCAGACATT against Hrg 0.727
GGCAUUGCAUUCUCACAUGTT against Gabarapl1 0.319
GGUCAAGAAUGUAGCUGAUTT against Atp6v0d1 -1.87
GGCCAAGAGAAUCUAAAGATT against Strn4 -0.338
GCAGAAAUACUGGCGAAUATT against Gm9725 0.607
GGUCAUCGGGUAAUUAAUCTT against Rad52 -0.618
CCUGAACGUGAGUGGAGAATT against Man1c1 -0.8
GGUCCAAGCCUUUUCUAGATT against Glmp 0.305
CCACUUUAGCUCCUUUAAGTT against Tet3 -0.438
GCACCUAGCAUAGCAAUGGTT against Slc24a1 0.695
GGUGAAGUCUUACCUAUACTT against Aacs -0.598
GGAGCUAAGUGAUUUUAGATT against Mtf1 0.403
CGUAACUGAGUCAAUUAGUTT against Intu 0.128
GGGUCCCUAAGCAUGUUCCTT against Slfn10-ps 0.618
GGUGAUCAUGCUAACCUUUTT against Pcolce 0.436
GGUAAAGACAAGAUUAAAGTT against Cyp39a1 -0.308
GGUAUCAGUAGCUGAUGUGTT against Pde8a 1.36
CGGCAGAAGGGUUUUUAUGTT against Rnf126 -0.365
GCCUGUCAUGGUUAUGACCTT against Shbg -0.803
CCACGAUAGCACCUAUUUUTT against Gucy2c -0.405
GCAAUAAUGGCAAUUACGGTT against Slc35f4 1.13
GGUCAAUUAUGAAGCACCUTT against Pabpc4 0.158
GGUGAAAGACCACAAAUUCTT against Prkca -0.824
GGAGACACCAGACCAACAATT against Gm5458 0.242
GCAUAAACUUUAGGCAUGGTT against Alg13 -0.123
CCUGACAGCACUUUGUGGATT against Arhgef4 0.481
GGCGAAAUGGUAAACCGAGTT against Adgrg2 0.0183
GGAUAACUCUUUCAAAGACTT against Lrit2 0.768
GGGACAACAUUCAAAGGUCTT against Hdgfl1 -0.322
GGACUACCAUCGACCUUCATT against Nek2 1.15
GGAGAUACAGGAUAUUAUUTT against Nme5 -0.0528
GCUAUUGGGUAGAUUGAUATT against Baat 0.251
GGAAACCAUCAUGAAGAAATT against Siae -0.127
CCUGUUUCGUAGAUUGUUUTT against Eftud2 -0.35
GGAUGAAUCUGAAGAUUCCTT against Nol3 0.113
GGUUAUCUUUGGGACUUAATT against Lrmp -1.66
GGAUAUGAAACACCAGAUCTT against Naip2 -1.89
GGCCUCACAGUGCUUUCUCTT against Olfr1232 0.0779
GCUGUUACUCAGCAGAGAGTT against Bach2 -1.02
GUGCAUGCAGUGUUGUUUUTT against Magea5 0.711
GGCUGAUGGAAAUCCUUAATT against Ctif 0.0158
GGAAAAAGCAAAUUGAGGATT against Uchl1 -1.48
GGAAGUAUUGACGAGUGGGTT against Orai3 0.0813
GCCCAUUAUGGUUAAAGAATT against Ccnb3 -0.311
GGUUCGAUGUCCAGUCACUTT against Ppp2ca -1.41
CCAUAUGUAGCUAUGGUUATT against Cul2 0.741
GCCUUGGACAAAAACACUATT against Ryk -0.917
ACGAUAUGUUGACCUUGGCTT against Cyp2c67 -0.274
GCUAUUCUGUCUACGUGUATT against H2bc18 -0.356
GGCACUGAAGGAGAACCUGTT against Rbbp8nl -0.336
CCUGUAACCUUGCUUAAUGTT against Hoxc6 0.0208
GGGAGACUUCGAAUAUUUATT against Uroc1 -0.183
GCUGGAGAUCAUCCUUCAGTT against Rph3al 0.742
GGCUGGCAUCACCAUCAAATT against Kit 0.429
GCGAACUCCUCUUUAGGCATT against Chrng -0.594
CCAAAAAGAGCGAUUACCCTT against Shc1 0.368
GGAAAUAUAUCUGAAAGGGTT against Sphkap 0.514
GGGCCAAGGAACCUAUUUGTT against Ltbr 0.58
GCUAGAAGCCUGACAUUUUTT against Tbca -0.538
GGAUAUGCUGUGAAGUAUUTT against Plekhf2 1.68
GGAACACACCAUCAUCCAGTT against H2-Ea 1.29
GGACAUGAUGAUGAUGAUGTT against Gldn -1.8
GGAUGAACUCAUGAGAGCCTT against Cyb5r4 -0.323
GGAUUUCGGCUUUUUGAACTT against Bcas1 0.531
GGAUAAGACCAUCAGAUUATT against Wdr31 1.18
GGAUAUAUUGAAAUGCCCATT against Zbtb14 0.394
CGACACACCUAGCUAAACCTT against Dgkeos -1.98
GGGAAAUGGAAAGCAUUCUTT against Olfr374 1.41

z-score, active:
CCCAAUCGGUUAAUUGUUGTT against Vcp -2.37
CCACAGUAUCAUGUAACUATT against Il1a -2.23
GGUGCAGAAGCUCAAGUUCTT against Cpne2 2.44
GCCGUUUGUACCUUGUCAGTT against 4933430I17Rik -3.01
GGCCCAUCCUGAAACCAAATT against Wfdc15b -2.04
GGAUCAGUACCUGUGAUGGTT against Adamdec1 -2.07
CCAGUAAACCGAGACCAUUTT against Nsfl1c 2.02
GGCAAAAGAACAAGAAACUTT against Orc1 -2.09
GGAUGUCUAACCCAAAUAGTT against Ly6e 2.74
CGUGUCAUACAGGUGUGGUTT against Lhx8 2.11
GGAGCACAAUUCAAAUUCATT against Zbtb6 2.06
GGAAUUCAUCUUACAUUCCTT against Acox3 2.42
GUCACAGAAAGCUUAGUCCTT against Olfr427 -2.93
GGUCUGUGGACUGAACUUATT against Bcl2l11 -2.6
GGAAGAUGUCUCCUAUGAGTT against Hebp1 -2.42
GAACCAGACUAAGAACUGUTT against Cox6b1 5.31
GGCUGAAGCGCAAGAGGAATT against Wdr46 2.68
GGGUGCAUAUGUUUGAAGCTT against Copb2 -2.5
GGACACUUCCAUGUGCUACTT against Cep19 2.14
GGCAAGAAGUGUGAUGAACTT against Kansl3 -2.81
GGAGCAGAAUGAGAAGACUTT against Marchf8 2.16
